# Test results reported in article PMC7862700, “An all-to-all approach to the identification of sequence-specific readers for epigenetic DNA modifications on cytosine”.
# How the values were obtained:
# Assay in all cases: DAPPL (digital affinity profiling via proximity ligation, sequencing); 10 mM Tris-HCl pH 7.5, 50 mM NaCl, 1 mM DTT, 4% glycerol, room temperature, 30 min; GST-TFs on glutathione beads, 16-mer random dsDNA library, 0.1% formaldehyde crosslink after washing; high values mean tight binding
# Conditions in all cases: protein: recombinant; tags: N-terminal GST; dsDNA, one strand shown
# [1] = target: T1, FLI1 (Homo sapiens, UniProt Q01543 1-452)
# T1 sequence: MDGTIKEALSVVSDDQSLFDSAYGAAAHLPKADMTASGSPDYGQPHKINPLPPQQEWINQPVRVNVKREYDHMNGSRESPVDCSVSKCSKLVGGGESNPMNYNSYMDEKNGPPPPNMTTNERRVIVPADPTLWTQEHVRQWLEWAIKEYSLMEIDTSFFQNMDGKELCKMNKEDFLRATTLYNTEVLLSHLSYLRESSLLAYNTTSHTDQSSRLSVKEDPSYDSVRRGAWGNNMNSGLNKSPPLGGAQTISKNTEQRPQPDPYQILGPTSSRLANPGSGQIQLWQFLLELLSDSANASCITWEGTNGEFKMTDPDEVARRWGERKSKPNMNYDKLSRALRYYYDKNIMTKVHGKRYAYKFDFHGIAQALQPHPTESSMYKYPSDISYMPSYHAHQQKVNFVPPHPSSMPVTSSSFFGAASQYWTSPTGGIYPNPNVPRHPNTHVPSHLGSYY
# Summary of the method: (§1)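 Sequencing on an Illumina NextSeq500 followed washing, crosslinking with 0.1% formaldehyde, proximity ligation (BsaI/T4 ligase, 1 h, 37 °C) and PCR amplification of pools that had been incubated for 30 min at room temperature with 200 nmole of a random double-stranded 16-mer DNA library in Tris/NaCl/DTT/glycerol buffer. Each pool held DNA-barcoded human transcription factors, expressed in yeast as GST fusions and captured on glutathione beads, plus a tag-only sample. Binding signal is a hexamer's read frequency for a factor divided by its frequency in the tag-only sample.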
# [2] = target: T2, ELK1 (Homo sapiens, UniProt P19419 1-428)
# T2 sequence: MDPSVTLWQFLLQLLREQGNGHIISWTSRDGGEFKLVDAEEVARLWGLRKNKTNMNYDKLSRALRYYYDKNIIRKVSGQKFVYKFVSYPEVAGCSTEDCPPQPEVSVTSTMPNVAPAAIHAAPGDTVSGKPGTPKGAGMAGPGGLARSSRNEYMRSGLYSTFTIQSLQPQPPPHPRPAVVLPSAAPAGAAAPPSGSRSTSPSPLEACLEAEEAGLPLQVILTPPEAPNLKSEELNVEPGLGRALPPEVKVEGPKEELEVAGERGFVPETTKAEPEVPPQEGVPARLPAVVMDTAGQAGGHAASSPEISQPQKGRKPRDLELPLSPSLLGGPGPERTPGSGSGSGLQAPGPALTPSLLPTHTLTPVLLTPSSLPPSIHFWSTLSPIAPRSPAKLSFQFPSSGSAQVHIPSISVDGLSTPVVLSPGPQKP
# Summary of the method: as §1
# [3] = target: T3, GABPA (Homo sapiens, UniProt Q06546 1-454)
# T3 sequence: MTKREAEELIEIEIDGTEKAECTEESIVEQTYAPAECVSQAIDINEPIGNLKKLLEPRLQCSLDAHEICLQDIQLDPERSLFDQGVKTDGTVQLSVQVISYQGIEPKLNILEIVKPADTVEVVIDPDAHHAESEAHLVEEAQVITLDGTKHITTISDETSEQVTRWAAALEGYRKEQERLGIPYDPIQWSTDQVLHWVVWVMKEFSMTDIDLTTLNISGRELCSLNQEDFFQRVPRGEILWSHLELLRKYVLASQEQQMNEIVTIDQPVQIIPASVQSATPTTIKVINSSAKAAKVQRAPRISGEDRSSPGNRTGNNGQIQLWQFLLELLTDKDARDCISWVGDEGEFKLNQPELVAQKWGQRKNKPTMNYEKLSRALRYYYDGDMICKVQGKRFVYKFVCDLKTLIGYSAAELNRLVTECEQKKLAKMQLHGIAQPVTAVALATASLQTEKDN
# Summary of the method: as §1
# [4] = target: T4, ERG (Homo sapiens, UniProt P11308 1-479)
# T4 sequence: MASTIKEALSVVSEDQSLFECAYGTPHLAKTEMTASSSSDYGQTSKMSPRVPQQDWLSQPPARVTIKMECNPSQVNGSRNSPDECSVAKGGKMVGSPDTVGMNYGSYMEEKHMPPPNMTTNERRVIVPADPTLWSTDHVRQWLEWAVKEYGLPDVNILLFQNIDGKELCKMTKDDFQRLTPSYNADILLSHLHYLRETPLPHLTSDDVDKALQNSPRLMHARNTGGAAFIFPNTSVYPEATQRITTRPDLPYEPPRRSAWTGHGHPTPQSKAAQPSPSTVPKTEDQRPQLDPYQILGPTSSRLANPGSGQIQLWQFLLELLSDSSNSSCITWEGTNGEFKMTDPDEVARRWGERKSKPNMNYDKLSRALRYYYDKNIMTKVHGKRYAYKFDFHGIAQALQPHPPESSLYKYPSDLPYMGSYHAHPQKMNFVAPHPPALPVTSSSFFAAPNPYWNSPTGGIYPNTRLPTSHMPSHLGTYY
# Summary of the method: as §1
# [5] = target: ELF1 (Homo sapiens, UniProt P32519 1-619)
# Summary of the method: as §1
# [6] = target: T5, EHF (Homo sapiens, UniProt Q9NZC4 1-300)
# T5 sequence: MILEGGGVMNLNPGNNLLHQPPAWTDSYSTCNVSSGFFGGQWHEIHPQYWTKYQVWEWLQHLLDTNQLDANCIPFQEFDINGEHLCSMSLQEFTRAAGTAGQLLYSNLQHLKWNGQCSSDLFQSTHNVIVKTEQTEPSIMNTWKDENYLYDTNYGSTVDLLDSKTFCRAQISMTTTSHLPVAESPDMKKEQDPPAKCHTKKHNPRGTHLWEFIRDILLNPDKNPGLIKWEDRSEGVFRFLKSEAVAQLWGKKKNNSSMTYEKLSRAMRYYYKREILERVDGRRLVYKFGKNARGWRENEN
# Summary of the method: as §1
# [7] = target: SPI1 (Homo sapiens, UniProt P17947 1-270)
# Summary of the method: as §1
# [8] = target: SPIB (Homo sapiens, UniProt Q01892 1-262)
# Summary of the method: as §1
# [9] = target: T6, ELK3 (Homo sapiens, UniProt P41970 1-407)
# T6 sequence: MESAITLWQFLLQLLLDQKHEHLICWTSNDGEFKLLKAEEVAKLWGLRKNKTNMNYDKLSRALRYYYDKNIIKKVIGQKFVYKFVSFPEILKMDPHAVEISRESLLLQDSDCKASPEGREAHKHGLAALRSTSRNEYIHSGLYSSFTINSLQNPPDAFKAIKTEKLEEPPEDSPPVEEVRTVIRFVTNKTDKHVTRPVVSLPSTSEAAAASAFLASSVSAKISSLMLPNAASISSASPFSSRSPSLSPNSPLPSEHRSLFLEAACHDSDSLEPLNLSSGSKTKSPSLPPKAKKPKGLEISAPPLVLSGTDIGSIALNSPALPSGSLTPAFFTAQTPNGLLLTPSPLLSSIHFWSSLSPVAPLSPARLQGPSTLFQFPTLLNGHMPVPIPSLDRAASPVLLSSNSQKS
# Summary of the method: as §1
# [10] = target: T7, FEV (Homo sapiens, UniProt Q99581 1-238)
# T7 sequence: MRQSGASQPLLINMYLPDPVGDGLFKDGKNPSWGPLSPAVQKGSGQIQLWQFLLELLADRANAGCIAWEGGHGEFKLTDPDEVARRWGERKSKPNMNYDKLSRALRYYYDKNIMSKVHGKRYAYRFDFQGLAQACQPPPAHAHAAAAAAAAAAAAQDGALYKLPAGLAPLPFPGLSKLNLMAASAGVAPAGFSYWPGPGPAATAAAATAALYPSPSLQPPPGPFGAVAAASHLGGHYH
# Summary of the method: as §1
# [11] = target: ETV5 (Homo sapiens, UniProt P41161 1-510)
# Summary of the method: as §1
# [12] = target: T8, SPIC (Homo sapiens, UniProt Q8N5J4 1-248)
# T8 sequence: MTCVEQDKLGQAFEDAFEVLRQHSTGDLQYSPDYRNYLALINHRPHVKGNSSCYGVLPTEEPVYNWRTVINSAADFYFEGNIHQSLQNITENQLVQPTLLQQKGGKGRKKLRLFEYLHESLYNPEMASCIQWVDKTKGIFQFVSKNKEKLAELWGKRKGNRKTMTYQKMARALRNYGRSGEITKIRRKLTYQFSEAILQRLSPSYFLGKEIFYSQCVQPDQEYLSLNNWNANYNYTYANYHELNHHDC
# Summary of the method: as §1
# [13] = target: ELF4 (Homo sapiens, UniProt Q99607 1-663)
# Summary of the method: as §1
# [14] = target: T9, ELK4 (Homo sapiens, UniProt P28324-2 1-405)
# T9 sequence: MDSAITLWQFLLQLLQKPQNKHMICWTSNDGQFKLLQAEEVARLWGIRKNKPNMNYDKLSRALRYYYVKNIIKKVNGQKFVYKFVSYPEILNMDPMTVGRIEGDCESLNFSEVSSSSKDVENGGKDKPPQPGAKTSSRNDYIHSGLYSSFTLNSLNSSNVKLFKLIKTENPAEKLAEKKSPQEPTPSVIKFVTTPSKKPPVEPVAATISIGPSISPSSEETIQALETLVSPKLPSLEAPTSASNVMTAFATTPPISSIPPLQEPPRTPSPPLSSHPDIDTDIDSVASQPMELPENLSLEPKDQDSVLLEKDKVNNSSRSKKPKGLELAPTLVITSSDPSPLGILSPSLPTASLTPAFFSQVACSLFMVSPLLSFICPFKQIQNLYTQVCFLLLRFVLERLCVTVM
# Summary of the method: as §1
# [15] = target: T10, ETV2 (Homo sapiens, UniProt O00321 1-342)
# T10 sequence: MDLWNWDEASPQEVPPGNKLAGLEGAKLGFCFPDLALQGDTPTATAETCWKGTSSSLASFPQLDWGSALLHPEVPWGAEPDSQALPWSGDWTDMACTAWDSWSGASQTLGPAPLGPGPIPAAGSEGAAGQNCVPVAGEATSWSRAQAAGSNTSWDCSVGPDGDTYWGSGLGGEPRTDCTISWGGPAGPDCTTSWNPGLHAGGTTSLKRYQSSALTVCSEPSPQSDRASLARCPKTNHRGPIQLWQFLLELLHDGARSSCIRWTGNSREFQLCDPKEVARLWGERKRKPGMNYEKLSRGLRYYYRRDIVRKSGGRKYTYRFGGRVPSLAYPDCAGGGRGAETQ
# Summary of the method: as §1
# [16] = target: T11, ELF3 (Homo sapiens, UniProt P78545 1-371)
# T11 sequence: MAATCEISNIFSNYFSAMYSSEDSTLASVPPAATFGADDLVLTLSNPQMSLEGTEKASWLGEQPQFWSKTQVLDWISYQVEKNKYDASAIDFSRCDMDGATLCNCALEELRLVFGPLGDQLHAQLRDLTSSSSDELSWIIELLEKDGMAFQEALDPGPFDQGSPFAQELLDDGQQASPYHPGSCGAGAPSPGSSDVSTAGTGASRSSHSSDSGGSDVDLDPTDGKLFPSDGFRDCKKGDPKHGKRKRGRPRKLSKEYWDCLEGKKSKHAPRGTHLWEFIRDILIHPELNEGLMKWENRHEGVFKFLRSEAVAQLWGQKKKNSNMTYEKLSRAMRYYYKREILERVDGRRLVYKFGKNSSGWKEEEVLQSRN
# Summary of the method: as §1
# [17] = target: ETV1 (Homo sapiens, UniProt P50549 1-477)
# Summary of the method: as §1
# Chain of ELF4 (Q99607 whole entry): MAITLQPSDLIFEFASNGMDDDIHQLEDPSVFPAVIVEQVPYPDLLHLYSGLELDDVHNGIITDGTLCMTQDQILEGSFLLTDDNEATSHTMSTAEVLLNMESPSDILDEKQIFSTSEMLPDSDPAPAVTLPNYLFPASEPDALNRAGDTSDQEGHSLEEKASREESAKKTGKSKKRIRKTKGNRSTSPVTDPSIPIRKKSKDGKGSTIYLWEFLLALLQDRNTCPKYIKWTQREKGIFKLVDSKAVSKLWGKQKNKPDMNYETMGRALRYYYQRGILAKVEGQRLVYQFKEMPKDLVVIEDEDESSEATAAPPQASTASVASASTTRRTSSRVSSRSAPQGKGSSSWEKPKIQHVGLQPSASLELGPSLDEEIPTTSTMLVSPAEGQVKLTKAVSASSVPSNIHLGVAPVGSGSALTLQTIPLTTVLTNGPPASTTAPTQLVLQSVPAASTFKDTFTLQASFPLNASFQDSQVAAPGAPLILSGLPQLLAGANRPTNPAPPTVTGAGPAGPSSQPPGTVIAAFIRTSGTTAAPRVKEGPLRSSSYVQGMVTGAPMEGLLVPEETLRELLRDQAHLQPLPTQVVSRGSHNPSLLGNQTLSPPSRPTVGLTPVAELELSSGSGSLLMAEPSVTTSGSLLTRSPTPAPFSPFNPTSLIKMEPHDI
# Chain of SPIB (Q01892 whole entry): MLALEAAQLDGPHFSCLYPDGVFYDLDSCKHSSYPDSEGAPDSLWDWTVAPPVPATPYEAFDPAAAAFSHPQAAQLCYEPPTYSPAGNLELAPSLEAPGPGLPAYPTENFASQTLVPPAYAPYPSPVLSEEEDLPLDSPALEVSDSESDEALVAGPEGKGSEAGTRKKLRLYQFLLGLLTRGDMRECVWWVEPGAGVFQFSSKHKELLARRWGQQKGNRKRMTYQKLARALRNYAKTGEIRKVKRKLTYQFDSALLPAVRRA
# Chain of ETV5 (P41161 whole entry): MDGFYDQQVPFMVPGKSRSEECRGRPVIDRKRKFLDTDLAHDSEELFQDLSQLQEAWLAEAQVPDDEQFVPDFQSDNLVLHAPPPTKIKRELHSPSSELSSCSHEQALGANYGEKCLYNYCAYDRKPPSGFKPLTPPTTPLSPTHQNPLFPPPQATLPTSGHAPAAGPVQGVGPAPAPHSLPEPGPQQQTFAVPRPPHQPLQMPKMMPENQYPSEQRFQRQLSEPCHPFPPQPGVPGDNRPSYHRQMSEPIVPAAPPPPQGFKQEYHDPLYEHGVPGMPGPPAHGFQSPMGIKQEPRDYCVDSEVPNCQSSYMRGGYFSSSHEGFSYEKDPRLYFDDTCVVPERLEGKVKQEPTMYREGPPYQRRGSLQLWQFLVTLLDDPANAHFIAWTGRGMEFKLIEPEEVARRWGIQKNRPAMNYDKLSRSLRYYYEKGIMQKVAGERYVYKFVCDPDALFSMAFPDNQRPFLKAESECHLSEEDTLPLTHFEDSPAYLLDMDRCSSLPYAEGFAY
# Chain of ELF1 (P32519 whole entry): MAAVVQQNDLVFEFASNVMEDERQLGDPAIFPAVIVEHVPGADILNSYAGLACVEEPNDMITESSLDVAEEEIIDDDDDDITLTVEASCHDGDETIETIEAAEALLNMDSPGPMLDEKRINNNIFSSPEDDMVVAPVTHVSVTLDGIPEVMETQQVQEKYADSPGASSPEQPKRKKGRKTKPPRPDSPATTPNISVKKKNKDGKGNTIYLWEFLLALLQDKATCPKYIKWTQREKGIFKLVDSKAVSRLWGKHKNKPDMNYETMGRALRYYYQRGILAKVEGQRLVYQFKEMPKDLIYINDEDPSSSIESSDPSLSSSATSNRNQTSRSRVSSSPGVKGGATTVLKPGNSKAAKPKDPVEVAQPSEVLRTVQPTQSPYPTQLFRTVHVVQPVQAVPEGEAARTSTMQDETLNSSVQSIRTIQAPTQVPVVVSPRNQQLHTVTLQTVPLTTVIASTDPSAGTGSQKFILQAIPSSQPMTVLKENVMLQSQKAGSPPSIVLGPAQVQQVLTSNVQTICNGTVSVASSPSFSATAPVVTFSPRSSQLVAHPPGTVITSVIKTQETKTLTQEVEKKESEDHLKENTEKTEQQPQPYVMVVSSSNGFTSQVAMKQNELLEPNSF
# Chain of ETV1 (P50549 whole entry): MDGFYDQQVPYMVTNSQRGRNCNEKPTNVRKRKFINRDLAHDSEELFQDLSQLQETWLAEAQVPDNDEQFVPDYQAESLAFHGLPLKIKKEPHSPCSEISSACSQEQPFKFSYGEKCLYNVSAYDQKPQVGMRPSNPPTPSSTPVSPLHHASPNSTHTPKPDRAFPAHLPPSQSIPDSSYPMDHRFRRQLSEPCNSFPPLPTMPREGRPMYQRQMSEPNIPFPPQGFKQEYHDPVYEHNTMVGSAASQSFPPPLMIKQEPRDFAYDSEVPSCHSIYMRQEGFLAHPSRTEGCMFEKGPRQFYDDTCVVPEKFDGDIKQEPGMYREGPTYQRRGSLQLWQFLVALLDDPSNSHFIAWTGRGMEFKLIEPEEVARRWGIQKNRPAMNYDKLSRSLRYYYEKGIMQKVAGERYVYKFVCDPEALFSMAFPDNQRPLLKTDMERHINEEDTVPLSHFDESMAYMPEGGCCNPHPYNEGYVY
Sequence,binding signal [1],binding signal [2],binding signal [3],binding signal [4],binding signal [5],binding signal [6],binding signal [7],binding signal [8],binding signal [9],binding signal [10],binding signal [11],binding signal [12],binding signal [13],binding signal [14],binding signal [15],binding signal [16],binding signal [17]
GTTGCA,"1.25 fold enrichment (6-mer frequency, TF over GST control)","1.15 fold enrichment (6-mer frequency, TF over GST control)","1.16 fold enrichment (6-mer frequency, TF over GST control)","1.01 fold enrichment (6-mer frequency, TF over GST control)","1.14 fold enrichment (6-mer frequency, TF over GST control)","1.2 fold enrichment (6-mer frequency, TF over GST control)","1.15 fold enrichment (6-mer frequency, TF over GST control)","1.1 fold enrichment (6-mer frequency, TF over GST control)","1.25 fold enrichment (6-mer frequency, TF over GST control)","1.11 fold enrichment (6-mer frequency, TF over GST control)","1.16 fold enrichment (6-mer frequency, TF over GST control)","1.11 fold enrichment (6-mer frequency, TF over GST control)","1.15 fold enrichment (6-mer frequency, TF over GST control)","1.06 fold enrichment (6-mer frequency, TF over GST control)","1.06 fold enrichment (6-mer frequency, TF over GST control)","1.1 fold enrichment (6-mer frequency, TF over GST control)","1.19 fold enrichment (6-mer frequency, TF over GST control)"
CGTCCG,"1.31 fold enrichment (6-mer frequency, TF over GST control)","1.27 fold enrichment (6-mer frequency, TF over GST control)","1.24 fold enrichment (6-mer frequency, TF over GST control)","1.27 fold enrichment (6-mer frequency, TF over GST control)","1.28 fold enrichment (6-mer frequency, TF over GST control)","1.36 fold enrichment (6-mer frequency, TF over GST control)","1.08 fold enrichment (6-mer frequency, TF over GST control)","1.41 fold enrichment (6-mer frequency, TF over GST control)","1.36 fold enrichment (6-mer frequency, TF over GST control)","1.48 fold enrichment (6-mer frequency, TF over GST control)","1.23 fold enrichment (6-mer frequency, TF over GST control)","1.37 fold enrichment (6-mer frequency, TF over GST control)","1.26 fold enrichment (6-mer frequency, TF over GST control)","1.17 fold enrichment (6-mer frequency, TF over GST control)","1.16 fold enrichment (6-mer frequency, TF over GST control)","1.26 fold enrichment (6-mer frequency, TF over GST control)","1.38 fold enrichment (6-mer frequency, TF over GST control)"
